Most compounds without a hit are left out; they make up all but 2.8% or so of the library.
CBFb RUNX1 block = qHTS Assay for Compounds Blocking the Interaction Between CBF-beta and RUNX1 for the Treatment of Acute Myeloid Leukemia. Potency, µM (series often up to 59.8 µM), inactives show at the highest dose activity, negative = inhibition, hits mostly inhibitors. AlphaScreen CBFb-His/RUNX1-biotin binding, biochemical. 230,000 tested, under 10 active. Runt-related transcription factor 1 (Homo sapiens) + Core-binding factor subunit beta …; further: % of control where 0% means no effect
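CBFb-His/RUNX1-biotin, 30 nM each, preincubated 20 min RT; compound 15 min RT; Ni + streptavidin beads 50 ng each, 90 min RT; AlphaScreen read.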
Integrin act MD = qHTS for Activators of Integrin-Mediated Alleviation for Muscular Dystrophy | alpha7betagal myoblasts, beta-gal FDG fluorescence, 48 h | Potency, µM (top dose mostly 38.3 µM), for inactives: top-dose activation, hits mostly activators | 0.064% of 350,000 active | AID 624291, 2012;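 further: potency means the concentration at half of the fitted maximal effect; 100% = response of the positive control SU9516; nearly all actives have a fitted effect of over 60% in size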
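Alpha7betagal+/- myoblasts (passage 13) were plated 16-24 hr, then exposed to compounds (1:260 dilution of DMSO stock) for 48 hours at 37C. After MPER lysis, β-galactosidase reporter activity was read as FDG fluorescence (ex 480/em 540) after 30 minutes.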
PTHR1 ag = qHTS for PTHR1 Agonists: Primary Screen. AID 743266, 2014. 0.075% of 410,000 active. Potency, µM (doses to about 115 µM), inactives show at the highest dose activation, actives largely listed as activators. Parathyroid hormone/parathyroid hormone-related peptide receptor (Homo sapiens), Q03431. HEK293 GP2 PTHR1 cells, GloSensor cAMP luminescence, 1 h; further: potency means the concentration at half of the fitted maximal effect; nearly all actives have a fitted effect of over 55% in size
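HEK-293-derived GP2 cells expressing PTHR1 and a GloSensor cAMP reporter, 3,000/well, plated overnight, given luciferin plus IBMX (each 0.5 mM as added) for 1 h at 37 °C, then compound for 1 h at 37 °C. Luminescence was read after 15 min at room temperature.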
DRD3 agonist = qHTS of D3 Dopamine Receptor Agonist: qHTS; D3R DiscoveRx beta-arrestin cells, luminescence, 90 min; max activation, %; 0.58% of 410,000 active; in the data active means max activation above about 30%; further: 0% is about no effect
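Agonist mode: compounds and dopamine controls were applied to plated cells for 90 min at 37 degrees C after an overnight attachment at 1500 cells/well. Luminescent read-out followed 30 - 60 minutes at room temperature with DiscoveRx detection reagent.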
MBNL1 CUG block = qHTS Assay for Inhibitors of MBNL1-poly(CUG) RNA binding; TR-FRET MBNL1-His/biotin-(CUG)12 binding, 665/545 ratio; 0.036% of 280,000 active; AID 2675, 2010; Muscleblind-like protein 1 (Homo sapiens), Q9NR56; Potency, µM (top dose mostly 57.5 µM), for the others: at the highest dose activity change, negative = inhibition, most hits filed as inhibitors; active means well fitted inhibition curve with a large enough effect in the signal ratio, with a control signal flat, not every such curve was filed as active; inconclusive means small, poorly fitted or top-dose-only effect, or effect the other way, or a change in a side signal; inactive means no such curve, though single readings can be large or run the other way; the % refers to the signal ratio; further: potency means the concentration at half of the fitted maximal effect; on the % scale 0 is the no-effect control and ±100 the full control effect
Target sequence (Q9NR56 whole entry, looked up): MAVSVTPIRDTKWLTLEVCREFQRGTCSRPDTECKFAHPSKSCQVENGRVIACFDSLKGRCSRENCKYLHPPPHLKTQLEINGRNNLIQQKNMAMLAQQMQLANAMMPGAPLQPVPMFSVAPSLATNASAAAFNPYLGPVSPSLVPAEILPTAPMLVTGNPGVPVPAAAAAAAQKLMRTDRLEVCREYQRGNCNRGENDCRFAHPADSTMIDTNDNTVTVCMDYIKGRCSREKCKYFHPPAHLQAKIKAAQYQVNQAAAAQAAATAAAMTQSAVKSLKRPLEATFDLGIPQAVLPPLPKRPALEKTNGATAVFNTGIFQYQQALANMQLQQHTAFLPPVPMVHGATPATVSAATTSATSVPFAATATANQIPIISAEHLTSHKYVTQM
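TR-FRET between His-tagged MBNL1 and biotin-(CUG)12 RNA, detected with Tb anti-His antibody (0.055 ng/ul) and streptavidin-XL665 (5 nM), 60 min at room temperature. Compounds titrated 92 nM to 58 uM; 665/545 nm ratio normalized to buffer and complex controls.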
DRD3 antagonist = qHTS of D3 Dopamine Receptor Antagonist: qHTS | D(3) dopamine receptor (Homo sapiens), P35462 | D3R cells, DiscoveRx beta-arrestin luminescence, antagonist mode; stronger effect = lower value | max response, negative = inhibition, % | 2.5% of 360,000 active | AID 652054, 2013; in the data active means max response below about -50%; inconclusive means no clear call, values can overlap the other calls; further: on the % scale 0 is the no-effect control and ±100 the full control effect
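Cells plated overnight at 1500 cells/well, then exposed to library compounds with dopamine controls for 90 minutes at 37 degrees C. DiscoveRx reagent added for 30–60 minutes at room temperature; luminescence read, quantitative HTS format.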
Active calls of the source: *; i = inactive; ? = inconclusive; nt = no result shown; [ ] = remark or other dose. Unless noted, the call rests on the fitted dose curve; in most records, active means well fitted curve in the direction sought with a large enough effect; inconclusive means small, poorly fitted or top-dose-only effect, or another doubt; inactive means no such curve, though single readings can be large; an effect the other way counts as inactive or inconclusive.

SMILES	CBFb RUNX1 block	Integrin act MD	PTHR1 ag	DRD3 agonist	MBNL1 CUG block	DRD3 antagonist
Cc1cc(Cl)ccc1OCC(=O)NNC(=O)C1CCN(c2ncnc3sc(C)c(C)c23)CC1	nt	-35%	-46%	22	nt	86
Nc1nc(NCc2ccco2)nc(N2CCN(Cc3ccccc3)CC2)c1[N+](=O)[O-]	-19%	0%	i	-14	nt	-79*
CCC[n+]1c2ccccc2cc2ccccc21	nt	-65%	-35%	-17	?	?
Cc1cc(NS(=O)(=O)c2ccc(NC(=O)Nc3cccc(Cl)c3)cc2)no1	-9%	40%	-21%	4	-9%	-55*
Cc1cccc(-n2c3c(cc(-c4nc(-c5ccc(Cl)cc5)cs4)c2=O)C(=O)CC(C)(C)C3)c1	nt	nt	4%	-5	nt	nt
COc1ccccc1/C=C\C=N\n1c(-c2ccc(Cl)cc2)n[nH]c1=S	3%	-13%	i	-19	nt	-51*
COCCn1c(C)cc(C2=NNC(=Nc3ccc(OC)cc3)SC2)c1C	-19%	-12%	i	-3	-8%	-12
CCN1CCN(C(=O)C2c3cc(OC)c(OC)cc3C(=O)N3CCc4ccccc4C23)CC1 (stereo not drawn)	0%	18%	i	-10	-6%	-4
Cc1ccccc1-n1c(C)nnc1SCC(=O)N1CCc2ccccc2C1	0%	3%	i	-4	nt	1
COCCNc1nc(NCc2cccc(OC)c2)c2sc(-c3ccccc3)cc2n1	nt	nt	?	4	nt	-17
CCN1CCc2c(sc(-n3cccc3)c2C(C)NC(=O)Nc2cc(Cl)c(OC)cc2OC)C1 (stereo not drawn)	nt	nt	-23%	-21	nt	nt
CCN(CC)C(=O)N1c2ccccc2C=Cc2ccccc21	3%	2%	-59%[57.5 µM]	3	16%	-21
CCCCc1cc(=O)oc2c(CN3CCN(C)CC3)c(O)ccc12	nt	23%	?	-7	26%	-17
c1ccc(CCCN2CCN(c3ccccc3)CC2)cc1	nt	-19%	-24%	1	-6%	-64*
CC(C)OCCCNC(=O)c1ccc(Br)cc1	-1%	-9%	-13%	2	-3%	21
O=C(COC(=O)c1ccccc1O)NNC(=O)c1ccc(Br)cc1	nt	2%	-35%	-11	nt	-58*
Cc1ccc2c(c1)N(CC(=O)N1CCCC1)C(=O)c1cccnc1O2	nt	?	i	-2	-12%	-86*
O=S1(=O)Nc2c(ccc3cccnc23)-c2ccccc21	-12%	-69%	-11%[57.5 µM]	-38	?	-137*
COc1cc(NC(=O)OCc2ccccc2)c2ncccc2c1	nt	?	-13%	34*	nt	16
COc1ccc(C(=O)/C=C/c2ccc(O)cc2)c(O)c1CC=C(C)C	3%[2.36 µM]	-47%	-24%	13	-4%	-67*
COc1ccc(Cc2noc(=O)[nH]2)cc1	nt	2%	i	-11	nt	-10
CN1C[C@H](C(=O)N[C@]2(C)O[C@@]3(O)[C@H]4CCCN4C(=O)[C@H](Cc4ccccc4)N3C2=O)C[C@H]2c3cccc4[nH]cc(c34)C[C@@H]21	-19%[21.7 µM]	nt	nt	nt	nt	nt
O=C(NCc1ccccc1)C1c2ccccc2OCC(=O)N1Cc1cccnc1 (stereo not drawn)	nt	nt	i	-5	nt	-61*
